Rows were chosen to be rich in hits. Some 6% of all compounds tested hit in one or more screens of this group.
D3 antag: antagonists of human D3 dopamine receptor | actives 2.5% (n = 360,000) | max response, negative = inhibition, % | P35462 | D3R cells, DiscoveRx beta-arrestin luminescence, antagonist mode; hits give low values; in the data active means max response below about -50%; inconclusive means no clear call, values can overlap the other calls; further: on the % scale 0 is the no-effect control and ±100 the full control effect
Target sequence (P35462 whole entry, looked up): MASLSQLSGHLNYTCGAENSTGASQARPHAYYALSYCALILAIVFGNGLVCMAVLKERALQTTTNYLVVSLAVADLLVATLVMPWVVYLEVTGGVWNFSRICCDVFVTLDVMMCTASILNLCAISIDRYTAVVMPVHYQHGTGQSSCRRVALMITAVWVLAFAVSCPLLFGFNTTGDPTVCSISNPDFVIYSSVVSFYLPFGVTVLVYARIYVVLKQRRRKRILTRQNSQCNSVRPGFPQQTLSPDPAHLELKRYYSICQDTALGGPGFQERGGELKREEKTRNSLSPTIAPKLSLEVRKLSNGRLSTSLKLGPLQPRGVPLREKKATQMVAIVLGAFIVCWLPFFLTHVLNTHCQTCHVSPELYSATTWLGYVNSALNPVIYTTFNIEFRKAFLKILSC
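Cells expressing the human receptor were seeded at 1500 cells/well, incubated overnight at 37 degrees C in 5% CO2, then exposed to library compounds with dopamine controls for 90 minutes at 37 degrees C before luminescent detection.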
D3 ag: D3 dopamine receptor (human) agonism. max activation, %. D3R DiscoveRx beta-arrestin cells, luminescence, 90 min. actives 0.58% (n = 410,000). P35462; in the data active means max activation above about 30%; further: 0% is about no effect
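Agonist-mode cell screen: cells plated at 1500/well and incubated overnight at 37 °C, then exposed to library compounds for 90 min at 37 °C. Detection reagent was added for 30–60 min at room temperature, and luminescence was read.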
D1 ag: human D1 receptor agonism; P21728; HEK293 T-REx D1 cells, calcium flux, agonist mode; activation, % at 2 µM; actives 1% (n = 360,000); AID 504660; in the data active means activation above about 30%; further: 0% is about no effect
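Inducible HEK293 T-REx D1 cells, force-coupled to calcium signalling, were plated at 4000 cells/well with tetracycline and held overnight at 30 C. After no-wash calcium dye loading, compound-evoked calcium rise over 180 s flagged agonists.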
D1 antag: blocks dopamine activation of the human D1 receptor. AID 504652. P21728. actives 3.2% (n = 360,000). HEK293 TREx D1 cells, calcium flux, dopamine EC80; hits give low values. activity change, negative = inhibition, % at 10 µM; in the data active means activity change below about -30%; further: on the % scale 0 is the no-effect control and ±100 the full control effect
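Tetracycline-induced HEK293 Trex D1 cells, force-coupled to calcium, dye-loaded; compounds added and read 180 s, then EC80 dopamine added and calcium flux tracked kinetically another 180 s.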
D1 potentiator: potentiators of human D1 dopamine receptor; P21728; HEK293 TREx D1 cells, calcium flux, dopamine EC20 potentiation; AID 504651; actives 0.036% (n = 360,000); potentiation, % at 10 µM; in the data active means potentiation above about 30%; further: 0% is about no effect
Active calls of the source: *.

How did COc1ccc(C2=Nc3ccc(Br)cc3C(c3ccccc3)N2CC(=O)NN)cc1 (configuration not stated) do in these assays?
D3 antag: -92.8*; D3 ag: -15.8; D1 ag: -0.8; D1 antag: -9.1; D1 potentiator: -0.7

Results for Nc1ncnn1Cc1ccccc1 ?
D3 antag: 23.1; D3 ag: 7.6

How did Cc1cccc(-c2nc3c4ccccc4n(CC(=O)Nc4cccc(F)c4)c(=O)n3n2)c1 do in these assays?
D3 ag: -5.8; D1 ag: 1.0; D1 potentiator: 0.2

What do the screens show for `CCN1C(=NCC(C)C)N[C@@H](c2ccccc2)[C@H](C(=O)OC)[C@H]1C`?
D1 ag: 2.7; D1 antag: -6.5; D1 potentiator: -0.8

How did NCCNC(=O)c1ncsc1-c1cccc(F)c1 do in these assays?
D3 antag: -52.4*; D3 ag: -33.1

What do the screens show for `CC(C)C(NS(=O)(=O)c1cccc2nsnc12)C(=O)Nc1nc2ccc(Cl)cc2s1` (configuration not stated)?
D3 antag: -19.9; D3 ag: -1.6; D1 ag: 1.4; D1 antag: 4.8; D1 potentiator: 4.4

How did O=C(NC1CC1)C1=C[C@@H](c2c[nH]c3ccccc23)C[C@@H](OCc2ccc(CO)cc2)O1 do in these assays?
D3 antag: -52.6*; D3 ag: -21.6; D1 ag: 2.8; D1 antag: 2.6; D1 potentiator: 1.6

What do the screens show for `CC(CN1CCCCC1)OC(=O)c1ccccc1F` (configuration not stated)?
D3 antag: -15.3; D3 ag: -15.0; D1 ag: 1.0; D1 antag: -17.2; D1 potentiator: -10.0

Results for CC1CCCN(c2nc(-c3cccnc3)nc3scc(-c4ccccc4)c23)C1 (configuration not stated) ?
D3 antag: 17.5; D3 ag: 34.0*; D1 ag: 1.3; D1 antag: 5.3; D1 potentiator: -4.0

How did O=C(c1ccc2c(c1)CCC2)N1CCN(Cc2ccccc2)CC1 do in these assays?
D3 antag: -61.1*; D3 ag: -7.1

Results for CNC(=O)NC(=S)NC(=O)c1ccc(OC)cc1 ?
D3 antag: -72.2*; D3 ag: -6.9; D1 ag: 1.0; D1 antag: -9.4; D1 potentiator: -5.3

How did Cc1ccc(SCC(=O)NNC(=O)c2ccccc2)cc1C do in these assays?
D3 antag: -69.9*; D3 ag: -16.3; D1 ag: 1.5; D1 antag: -0.9; D1 potentiator: 11.7

What do the screens show for `CC(=O)C(=Cc1ccccc1)c1ccccc1`?
D3 antag: -7.6; D3 ag: 4.8

What do the screens show for `Cc1ccc(S(=O)(=O)NCCC(=O)N2CCCCCC2)cc1`?
D3 antag: -2.5; D3 ag: 0.8; D1 ag: 3.9; D1 antag: -36.0*; D1 potentiator: -13.8

What do the screens show for `CN1CCN(c2ccc(NC(=O)c3ccco3)cc2Cl)CC1`?
D3 antag: -5.3; D3 ag: -3.8; D1 ag: 1.7; D1 antag: -38.3*; D1 potentiator: -2.5

How did Cc1cc(Cl)c2ccc3ccccc3c2n1 do in these assays?
D3 antag: 0.4; D3 ag: -2.7; D1 ag: 1.7; D1 antag: -2.2; D1 potentiator: -1.2

What do the screens show for `COc1cc(C)c(C)cc1S(=O)(=O)Nc1cccc(-c2ccc(N3CCOCC3)nn2)c1`?
D3 ag: -24.0; D1 ag: -1.5; D1 antag: -69.1*; D1 potentiator: -3.4

What do the screens show for `COc1c(Cl)cc(Cl)cc1C(=O)Nc1ccc(CN2CCCCC2)cc1`?
D3 antag: -18.7; D3 ag: 0.5; D1 ag: 30.9*; D1 antag: 0.3; D1 potentiator: 0.0

What do the screens show for `CCC1=Nc2cc(C(=O)NCCCN3CCOCC3)ccc2Sc2ccccc21`?
D3 antag: -11.7; D3 ag: -2.5; D1 ag: 3.1; D1 antag: 6.2; D1 potentiator: 1.0

Results for CC(C(=O)Nc1ccc([N+](=O)[O-])cc1)N1CCN(C/C=C/c2ccccc2)CC1 (configuration not stated) ?
D3 antag: inconclusive; D3 ag: -9.4; D1 ag: 26.1; D1 antag: -45.3*; D1 potentiator: -14.2

What do the screens show for `O=C(CSc1ccccc1C(=O)O)NC1CCCCCC1`?
D3 antag: -10.6; D3 ag: 1.7; D1 ag: 2.2; D1 antag: -38.7*; D1 potentiator: -5.0

How did CCc1nnc2c(Nc3ccc(N(CC)CC)cc3C)nc3ccccc3n12 do in these assays?
D3 ag: -7.7; D1 ag: 7.6; D1 antag: 0.9; D1 potentiator: 4.7

Results for CC(C)(Oc1ccc(Cl)cc1)C(=O)NCC(c1ccco1)N1CCCCC1 (configuration not stated) ?
D3 antag: -12.7; D3 ag: -25.1; D1 ag: 0.3; D1 antag: -18.1; D1 potentiator: -6.2

How did O=c1ccc2cc([N+](=O)[O-])c(CCO)cc2o1 do in these assays?
D3 antag: -52.2*; D3 ag: 5.2; D1 ag: 2.7; D1 antag: 4.6; D1 potentiator: 3.2

Results for Cc1cc(O)c(C(C)C)cc1N=Cc1ccc([N+](=O)[O-])cc1 ?
D3 antag: -20.1; D3 ag: -24.0

What do the screens show for `CCOC(=O)c1cccnc1SCC(=O)N(C)c1ccccc1`?
D3 antag: 17.3; D3 ag: 9.8; D1 ag: 5.4; D1 antag: -44.1*; D1 potentiator: 1.1

How did C=Cc1cc(F)c(S(=O)(=O)N2CCN(S(=O)(=O)c3ccc4c(c3)OCCO4)CC2)cc1F do in these assays?
D1 ag: 3.8; D1 antag: -10.7; D1 potentiator: 2.5

What do the screens show for `Cc1cccnc1Nc1nc(-c2ccccc2)cs1`?
D3 antag: 29.2; D3 ag: -1.4; D1 ag: 7.6; D1 antag: 15.9; D1 potentiator: -0.8

How did CCCCNC(=O)N1CCc2ccccc2C1 do in these assays?
D3 antag: -11.2; D3 ag: -8.8; D1 ag: 0.1; D1 antag: -17.6; D1 potentiator: -3.1

What do the screens show for `Cc1ccc(S(=O)(=O)NCCN2CCN(S(=O)(=O)c3ccccc3Cl)CC2)cc1`?
D3 antag: -5.1; D3 ag: -0.8; D1 ag: 6.9; D1 antag: -53.1*; D1 potentiator: -6.8

What do the screens show for `CCCCCCc1cc2cc(C(=O)Nc3ccccc3)c(=O)oc2cc1O`?
D3 antag: 51.0; D3 ag: 50.7*; D1 ag: 7.4; D1 antag: -8.3; D1 potentiator: -5.8

How did Cc1nc(SCC(=O)NCCc2ccc(Cl)cc2)nc(C)c1C do in these assays?
D3 antag: 8.2; D3 ag: 0.6; D1 ag: 1.0; D1 antag: 7.4; D1 potentiator: -0.6
